Experiment [1] can be described thus: qHTS profiling for inhibitors of Plasmodium falciparum proliferation (AID 504749). Also: nearly all actives have a fitted effect of over 60% in size.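 As to activity, negative = inhibition: 0% = DMSO vehicle and full inhibition = artemisinin control.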 As to conditions: P. falciparum in erythrocytes, SYBR Green DNA, 72 h. In a few lines: (§1)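 SYBR Green fluorescence (ex 485 nm, em 535 nm) reports parasite DNA after 72 h compound exposure of infected red cells at 0.3% parasitemia, 2.5% hematocrit; signal normalized to 0.29 uM artemisinin and vehicle wells.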

For a further experiment, the system named is 3D7. The description is as above. As to conditions: P. falciparum in erythrocytes, SYBR Green DNA, 72 h; series mostly up to 28.7 µM. In short, it runs like this: as §1
For another experiment, the system named is 7G8. The experiment is described as above. The settings on record: P. falciparum in erythrocytes, SYBR Green DNA, 72 h; series mostly up to 28.7 µM. In short, it runs like this:
as §1

Another experiment relates to AA1029. The description is as above. As to conditions: P. falciparum in erythrocytes, SYBR Green DNA, 72 h; series mostly up to 28.7 µM. In a few lines: as §1
For another experiment, the system named is AS120. The experiment is described as above. The settings on record: P. falciparum in erythrocytes, SYBR Green DNA, 72 h; series mostly up to 28.7 µM. In short, it runs like this: as §1
Another experiment concerns ATS189. The description is as above. As to conditions: P. falciparum in erythrocytes, SYBR Green DNA, 72 h; series mostly up to 28.7 µM. In short, it runs like this: as §1
[2] abbreviates: at 28.7 µM (top of the series), parasite line A.
[3] abbreviates: at 28.7 µM (top of the series), parasite line B.

Structures are written as SMILES. Inconclusive results are not listed. Values without a mark were called inactive. Calls of active or inactive are those of the source. Calls follow the shape of the dose curve; as a rule, active = well fitted inhibition curve with a large enough effect; inconclusive = small, poorly fitted or top-dose-only effect; inactive = flat fitted curve, though single readings scatter.
Potency is read from the fitted curve at half-maximal effect.

On to `Cc1nc(-c2ccc(Cl)cc2)oc1COC(C)(C)C(=O)O`, for which the values for the activity, negative = inhibition in experiment [1] (setting [2]) and in experiment [1] (setting [3]) were 9.36% and 9.87%, respectively. Also, the Potency entry in the experiment with 3D7, in the experiment with 7G8, with AA1029, with AS120 and in the experiment with ATS189 was “inactive” in each case.
For `N=C(N)N1CCc2ccccc2C1`, the activity, negative = inhibition in experiment [1] (setting [2]) is 15.6%; in experiment [1] (setting [3]), 0.433%. Further, the Potency entry in the experiment with 3D7, with 7G8, in the experiment with AA1029, with AS120 and in the experiment on ATS189 was “inactive” in each case.
Take `Cc1cc(C)cc(OCC2CNC(=O)O2)c1` (stereo unspecified): the activity, negative = inhibition in experiment [1] (setting [2]) was -4.76%; in experiment [1] (setting [3]), 4.34%. The Potency result in the experiment on 3D7, with 7G8, with AA1029, with AS120 and in the experiment with ATS189 was “inactive” each time.
For `OCc1ccccn1`, the figures for the activity, negative = inhibition in experiment [1] (setting [2]) and in experiment [1] (setting [3]) were 7.68% and 8.75%, respectively. The Potency entry in the experiment on 3D7, with 7G8, in the experiment on AA1029, in the experiment on AS120 and with ATS189 was “inactive” in each case.
With `C=CCN1CCc2nc(N)sc2CC1`, the activity, negative = inhibition is -6.7% in experiment [1] (setting [2]) and 2.41% in experiment [1] (setting [3]). Also, the Potency entry in the experiment with 3D7, in the experiment with AA1029, with AS120 and in the experiment on ATS189 was “inactive” each time.
Turning to `C#C[C@]1(OC(C)=O)CC[C@H]2[C@@H]3CCC4=C/C(=N/O)CC[C@@H]4[C@H]3CC[C@@]21CC`, the results for the activity, negative = inhibition in experiment [1] (setting [2]) and in experiment [1] (setting [3]) were -6.98% and -15.6%, respectively. For the same compound, the Potency entry with 3D7, with AA1029, with AS120 and with ATS189 was “inactive” each time.
Consider `COc1ccc(CN(CCN(C)C)c2ncccn2)cc1`, for which the activity, negative = inhibition was 12.9% in experiment [1] (setting [2]) and 5.48% in experiment [1] (setting [3]). The Potency entry in the experiment with 3D7, in the experiment on AA1029, with AS120 and with ATS189 was “inactive” in each case.
For `NCCNc1cccc2ccccc12`, the activity, negative = inhibition in experiment [1] (setting [2]) is -9.01%; in experiment [1] (setting [3]) it was 2.1%. The Potency entry in the experiment with 3D7, in the experiment with AA1029, in the experiment with AS120 and with ATS189 was “inactive” throughout.
For `CCOC(=O)C(C#N)=C(c1ccccc1)c1ccccc1`, the values for the activity, negative = inhibition in experiment [1] (setting [2]) and in experiment [1] (setting [3]) were 12.2% and -2.15%, respectively. For the same compound, the Potency entry in the experiment on 3D7, with AA1029, with AS120 and with ATS189 was “inactive” each time.
For the compound `CCOCCn1c(N2CCCN(C)CC2)nc2ccccc21`, the activity, negative = inhibition in experiment [1] (setting [2]) was 7.9%; in experiment [1] (setting [3]), 8.28%. In addition, the Potency result in the experiment on 3D7 and with AS120 was “inactive” throughout.
On to `CN1CCN(c2cc3c(cc2F)c(=O)c(C(=O)O)cn3-c2ccc(F)cc2)CC1`, for which the activity, negative = inhibition is -21.3% in experiment [1] (setting [2]) and -17.5% in experiment [1] (setting [3]). The Potency result with 3D7, in the experiment with 7G8, in the experiment with AA1029 and in the experiment on ATS189 was “inactive” each time.
As to `NC(=O)C1(N2CCCCC2)CCN(CCCC(=O)c2ccc(F)cc2)CC1`, the activity, negative = inhibition is 3.28% in experiment [1] (setting [2]) and 10.8% in experiment [1] (setting [3]). The Potency result in the experiment on 3D7, in the experiment with AA1029, in the experiment on AS120 and in the experiment with ATS189 was “inactive” throughout.
Turning to `CCCCC(CC)COC(=O)/C=C/c1ccc(OC)cc1` (stereo unspecified), the values for the activity, negative = inhibition in experiment [1] (setting [2]) and in experiment [1] (setting [3]) were 10.4% and 11.8%, respectively. In addition, the Potency result in the experiment on 3D7, in the experiment on AA1029, in the experiment on AS120 and in the experiment on ATS189 was “inactive” in each case.
For `CCN(CC)CCOC(=O)C1(c2ccccc2)CCCC1`, the activity, negative = inhibition in experiment [1] (setting [2]) was -50.7%; in experiment [1] (setting [3]), -32%. Moreover, the Potency in the experiment with AA1029 is 0.01 µM (active). Moreover, the Potency entry in the experiment on AS120 and in the experiment on ATS189 was “inactive” each time.
Turning to `COc1ccc(C(Cl)=C(c2ccc(OC)cc2)c2ccc(OC)cc2)cc1`, the Potency in experiment [1] (parasite line A) was 3.98 µM (active); in experiment [1] (parasite line B) it was 3.98 µM (active); in the experiment on AA1029 it was 6.31 µM (active); in the experiment on AS120, 3.55 µM (active); in the experiment on ATS189 it was 2.82 µM (active).
On to `C=C[C@@]1(C)CC(=O)[C@]2(O)[C@@]3(C)[C@@H](O)CCC(C)(C)[C@@H]3[C@H](O)[C@H](OC(C)=O)[C@@]2(C)O1`, for which the activity, negative = inhibition in experiment [1] (setting [2]) is -7.28%; in experiment [1] (setting [3]), 2.74%. The Potency entry with 3D7, in the experiment on AA1029, in the experiment on AS120 and in the experiment on ATS189 was “inactive” throughout.
As to `CC(C)=CCOc1ccc(/C=C/C(=O)c2ccc(OCC=C(C)C)cc2OCC(=O)O)cc1`, the activity, negative = inhibition in experiment [1] (setting [2]) was -9.12%; in experiment [1] (setting [3]) it was -8.65%. In addition, the Potency entry in the experiment on 3D7, in the experiment on AA1029, in the experiment with AS120 and in the experiment with ATS189 was “inactive” each time.
With `CC1CCc2c(N3CCC(O)CC3)c(F)cc3c(=O)c(C(=O)O)cn1c23` (stereo unspecified), the activity, negative = inhibition in experiment [1] (setting [2]) was -29.3%; in experiment [1] (setting [3]), -19.8%. Also, the Potency in the experiment with 7G8 is 11.2 µM (active).
In the case of `CCCCNc1ccc(C(=O)OCCOCCOCCOCCOCCOCCOCCOCCOCCOC)cc1`, the activity, negative = inhibition in experiment [1] (at 12.8 µM (top of the series), parasite line A) is -21.5%; in experiment [1] (at 12.8 µM (top of the series), parasite line B) it was -9.92%. For the same compound, the Potency entry with 3D7, in the experiment on AA1029, in the experiment with AS120 and with ATS189 was “inactive” in each case.

These data come from PubChem BioAssay (NCATS).
